p53null 32C kill – kills p53 null cells at the permissive temperature; H1299-neo p53 null cells, ATP luminescence, 24 h, 32C; Potency, µM (titrated, usually from 46.1 µM), inactives show top-dose activity change, negative = cytotoxicity, usual class: cytotoxic; 55,000 tested, 0.62% active; AID 903;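 also: potency is read from the fitted curve at half-maximal effect; 0% = DMSO only and -100% = full killing by 100 µM tamoxifen; nearly all actives have a fitted effect of over 55% in size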
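Cells lacking p53 (H1299-neo) are plated at 600 per well and allowed to settle overnight at 37C. Test compounds (up to 46 uM) are added and held 24 hours at 32C, then ATP is quantified by luminescence.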
p53null 39C kill – kills p53 null cells at the nonpermissive temperature; Potency, µM (titrated, usually from 46.1 µM), for inactives: top-dose activity, negative = cell killing, most hits filed as cytotoxic; H1299 p53-null (neo) cells, 39C, ATPlite viability, 24 h; AID 904; 55,000 tested, 0.97% active;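 also: potency is read from the fitted curve at half-maximal effect; 0% = DMSO only and -100% = full killing by 100 µM tamoxifen; nearly all actives have a fitted effect of over 50% in size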
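H1299 lung cancer cells, p53-null (H1299-neo) or expressing p53 A138V (H1299-p53A138V), were plated overnight at 37C, then exposed to compounds at up to 46 uM for 24 hr at 39C. Viability was read by ATP-based luminescence.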
PMP22 txn prim – modulators of PMP22 gene transcription in S16 Schwann cells; AID 1508649; 43,000 tested, 2% active; S16 Pmp22-F2sN Schwann cells, FLuc/NLuc coincidence luminescence, 24 h; Potency, µM (top dose mostly 57.5 µM), for inactives: at the top dose activity change, negative = inhibition, hits mostly inhibitors; active = clear falling dose curves in both reporters; inconclusive = both reporters move, but less clearly or upward; inactive = either reporter flat; the % is the NLuc reporter signal; also: potency is read from the fitted curve at half-maximal effect; % is scaled to controls: 0 for no effect and ±100 for the full control effect
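S16(c9) Schwann cells with FLuc/NLuc coincidence reporter in the Pmp22 3' UTR; compounds pin-transferred, 24 h at 37C. Dual-luciferase read: FLuc first, then NLuc after Stop&Glo, each 10 min at room temperature.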
S16 F2sN tox – toxic to S16 Pmp22-F2sN Schwann cells; Potency, µM (titrated, usually from 57.5 µM), for the others: top-dose activity change, negative = cytotoxicity, actives largely listed as cytotoxic; AID 1508642; S16 Pmp22-F2sN Schwann cells (luciferase reporters placed in the Pmp22 gene) viability, CellTiter-Glo, 24 h; 43,000 tested, 0.48% active; also: potency is read from the fitted curve at half-maximal effect; % is scaled to controls: 0 for no effect and ±100 for the full control effect; nearly all actives have a fitted effect of over 65% in size
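CellTiter-Glo counter-screen, qHTS, 1536-well. Cells: S16(c9) Pmp22-F2sN, 500-1,000/well in DMEM + 10% FBS. Cpd 23 nL pin transfer, 24 h, 37C/5% CO2. Read: luminescence, CCD imager.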
pS6 MEF inh – mTORC1 pathway inhibition measured by phospho-rpS6 | Tsc2-/- p53-/- MEF, phospho-rpS6 immunofluorescence/PI, 24 h | Potency, µM (highest dose often 38.3 µM), for inactives: at the highest dose activity change, negative = inhibition, usual class: inhibitors | 44,000 tested, 0.78% active;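 also: potency is read from the fitted curve at half-maximal effect; plate controls were DMSO for no effect and rapamycin for full effect; nearly all actives have a fitted effect of over 50% in size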
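Read-out: phospho-S6 Alexa-488 intensity over PI intensity per well, scored as % active cells using thresholds from rapamycin (7.5 nM) and DMSO controls. Tsc2-/-, p53-/- MEFs exposed to compound for 24 h; PI cell count recorded as viability.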
OvCa metastasis – ovarian cancer metastasis inhibition, 3D TME model; Potency, µM (titrated, usually from 45.8 µM), without a hit: top-dose activity change, negative = inhibition, most hits filed as inhibitors; 46,000 tested, 0.1% active; SKOV3ip1-GFP adhesion/invasion on 3D omental model, fluorescence;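 also: potency is read from the fitted curve at half-maximal effect; plate controls were DMSO wells for no effect and tomatine positive control wells for full effect; nearly all actives have a fitted effect of over 65% in size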
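Adhesion/invasion was scored as fixed GFP-labeled SKOV3ip1 cell counts (488/509 nm), normalized to DMSO and tomatine controls. Cancer cells in serum-free medium, with four compound doses (0.36-46 umol/L), sat 2 hr at RT then 16 hr at 37 C on a 48 hr fibroblast/mesothelial/ECM culture.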
NLuc saturating – NanoLuc enzyme inhibition artifact for PMP22 screen; Secreted NLuc enzyme (filtered S16 cell medium), Nano-Glo luminescence; Potency, µM (highest dose often 57.5 µM), without a hit: at the top dose activity change, negative = inhibition, most hits filed as inhibitors; AID 1508638; 690 tested, 4% active; shares compounds with PMP22 txn prim; also: potency is read from the fitted curve at half-maximal effect; % is scaled to controls: 0 for no effect and ±100 for the full control effect
NLuc Km ctr – counter-screen for PMP22 expression modulators: NanoLuc inhibition at Km. AID 1508639. secreted NLuc enzyme, coelenterazine luminescence, Km conditions. shares compounds with PMP22 txn prim. 690 tested, 5% active. Potency, µM (highest dose often 57.5 µM), for inactives: at the highest dose activity change, negative = inhibition, usual class: inhibitors; also: potency is read from the fitted curve at half-maximal effect; % is scaled to controls: 0 for no effect and ±100 for the full control effect
FLuc counter – inhibits firefly luciferase, PMP22 counter-screen. shares compounds with PMP22 txn prim. purified P. pyralis FLuc, luminescence, 10 min. Potency, µM (titrated, usually from 57.5 µM), inactives show at the top dose activity, negative = inhibition, usual class: inhibitors. 690 tested, under 10 active. AID 1508640; also: % of control where 0% means no effect
Target sequence (P08659 whole entry, looked up): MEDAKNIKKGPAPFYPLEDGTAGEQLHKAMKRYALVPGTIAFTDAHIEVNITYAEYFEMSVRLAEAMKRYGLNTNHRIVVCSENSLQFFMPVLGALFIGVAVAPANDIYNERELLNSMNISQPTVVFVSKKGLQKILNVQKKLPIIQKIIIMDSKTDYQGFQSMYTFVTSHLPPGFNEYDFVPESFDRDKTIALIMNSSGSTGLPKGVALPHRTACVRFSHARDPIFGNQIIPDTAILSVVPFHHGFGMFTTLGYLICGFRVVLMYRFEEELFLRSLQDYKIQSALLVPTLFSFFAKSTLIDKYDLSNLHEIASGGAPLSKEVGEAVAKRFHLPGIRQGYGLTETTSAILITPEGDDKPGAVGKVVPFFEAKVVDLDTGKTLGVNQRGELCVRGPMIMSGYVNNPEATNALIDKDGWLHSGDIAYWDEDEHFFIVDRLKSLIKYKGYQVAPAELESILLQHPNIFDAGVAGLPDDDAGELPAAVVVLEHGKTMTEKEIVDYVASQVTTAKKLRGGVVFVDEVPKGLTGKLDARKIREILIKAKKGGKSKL
S16 F2sN tox cnf – S16 Schwann cell cytotoxicity, confirmatory. shares compounds with PMP22 txn prim. S16 Schwann cells viability, CellTiter-Glo ATP luminescence, 24 h. 690 tested, 7% active. Potency, µM (titrated, usually from 57.5 µM), inactives show top-dose activity change, negative = viability loss, hits mostly cytotoxic; also: potency is read from the fitted curve at half-maximal effect; % is scaled to controls: 0 for no effect and ±100 for the full control effect
PMP22 txn conf – PMP22 transcription modulation, confirmatory; shares compounds with PMP22 txn prim; S16 Schwann cells Pmp22-F2sN, dual luciferase, 24 h; Potency, µM (highest dose often 57.5 µM), without a hit: top-dose activity change, negative = inhibition, most hits filed as inhibitors; 690 tested, 22% active; AID 1508646; active = clear falling dose curves in both reporters; inconclusive = both reporters move, but less clearly or upward; inactive = either reporter flat; the % is the FLuc reporter signal; also: potency is read from the fitted curve at half-maximal effect
PMP22 prot conf – rat PMP22 protein level modulation, confirmatory; shares compounds with PMP22 txn prim; S16 Schwann cells Pmp22-HiBiT, luminescence, 48 h; Potency, µM (top dose mostly 27.9 µM), for inactives: at the top dose activity change, negative = inhibition, most hits filed as inhibitors; 95 tested, under 10 active
Active calls of the source: *; i = inactive; ? = inconclusive; nt = no result shown. In the library only some 3.1% were active in any assay of this set; here they are far more common. Unless noted, calls follow the shape of the dose curve; as a rule, active = well fitted curve in the direction sought with a large enough effect; inconclusive = small, poorly fitted or top-dose-only effect, or another doubt; inactive = no such curve, though single readings can be large; an effect the other way counts as inactive or inconclusive.

SMILES	p53null 32C kill	p53null 39C kill	PMP22 txn prim	S16 F2sN tox	pS6 MEF inh	OvCa metastasis	NLuc saturating	NLuc Km ctr	FLuc counter	S16 F2sN tox cnf	PMP22 txn conf	PMP22 prot conf
C[C@]12CC[C@H]3[C@@H](CCC4=CC(=O)CC[C@@]43C)[C@H]1CC[C@H]2OC(=O)CCC1CCCC1	nt	nt	nt	nt	nt	-19%	nt	nt	nt	nt	nt	nt
COc1cccc(-n2c(SCC(=O)c3ccc(Cl)cc3)nc3c([nH]c4ccccc43)c2=O)c1	?	18%	10µM*	?	-5%	4%	1%	4%	-6%	?	11µM*	-16%
CCc1ccc(OCC(=O)Nc2cc3oc4ccccc4c3cc2OC)cc1	?	-22%	6.4µM*	4%	1%	i	5%	2%	3%	-13%	18µM*	11%
C=C[C@@H]1CN2CCC1C[C@@H]2[C@@H](O)c1ccnc2ccccc12 (stereo not given in full)	nt	nt	nt	nt	nt	-15%	nt	nt	nt	nt	nt	nt
O=C(NCc1ccccc1)N1CCc2c(sc3c2CCCC3)C1c1ccccc1 (stereo not given)	27%	?	7.8µM*	?	1%	-26%	nt	nt	nt	nt	nt	nt
COc1ccc2c(c1)CN(C)CC2c1ccc(Cl)c(Cl)c1 (stereo not given)	nt	nt	nt	nt	nt	-5%	nt	nt	nt	nt	nt	nt

Assay outcomes deposited in PubChem BioAssay by National Center for Advancing Translational Sciences (NCATS).
